From PubChem
Sampled rows, rich in hits. Any-hit rate of the full collection: about 1.8%.
RAD54 branch = RAD54 (human) branch migration inhibition; 0.14% of 360,000 active; Q92698; inhibition, % at 10.4 µM; RAD54 Holliday junction branch migration, FAM/BHQ fluorescence;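 active = mean normalized replicate activity at least 40 and at least half of replicates scoring 40 or more; inconclusive = only one of the two criteria met; inactive = mean below 40 and under half of replicates reaching 40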;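 note: 0% = median of neutral control wells and 100% = median of positive control wells; inhibitors cause a drop in the FAM fluorescence signal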
LGR2 antag = blocks bursicon-induced cAMP signaling via Drosophila LGR2; 0.35% of 380,000 active; AID 720647; inhibition, % at 9.99 µM; HEK293 LGR2, CRE-luciferase, bursicon-stimulated, 4 h;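 active = drop in luminescence signal, shown as inhibition above about 50% in the replicate tests, limit read from the data, passing the limit was not always enough; inconclusive = probably only some replicates passing the limit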;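 note: agonist challenge used bursicon conditioned medium at about half maximal strength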
GSIS activator = GLuc luminescence reporter in INS-1E cells, primary screen for activators of glucose-dependent secretion of insulin | INS-1E GLuc reporter insulin secretion, 2-3 h | activation, % at 16.6 µM | 0.61% of 370,000 active | AID 743287;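 active = lowest replicate activation of at least 40%, so every replicate reaches that level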;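 note: 0% = median of neutral control wells and 100% = median of IBMX positive control wells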
F508del corr = correctors of CFTR F508del function in bronchial epithelial cells; CFBE cells, YFP halide quenching; stimulated with forskolin plus potentiator P3; % fluorescence drop versus neutral controls; 0.36% of 350,000 active; activity (quench increase), % at 7.58 µM; AID 720511;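 active = mean added fluorescence quench of at least 8% versus neutral control, with both replicates also reaching 8%; inconclusive = only one of the mean or replicate conditions met; inactive = mean below 8% and not both replicates reaching 8%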;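 note: cells transiently co-express mutant CFTR-F508del with the halide-sensitive YFP; corrector assay measuring rescue of mutant channel to the surface after 24 h compound exposure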
EWS-Fli block = EWS/Fli transcriptional activity inhibition; 0.67% of 350,000 active; AID 651661; A673 NR0B1-luciferase reporter, viability-normalised; inhibition, % at 12.6 µM;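 active = mean inhibition of at least 50% after viability correction, with every replicate also passing that limit; inconclusive = mean reaches 50% but only one of two replicates passes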;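 note: firefly luciferase signal divided by Alamar Blue viability fluorescence both relative to DMSO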
RAD52 anneal inh = RAD52 (human) annealing inhibition; P43351; recombinant RAD52 DNA annealing, FRET fluorescence; inhibition, % at 18.7 µM; 0.46% of 360,000 active;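 active = every replicate showing at least 50% inhibition; inconclusive = mean inhibition at least 50% but not in every replicate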
Target sequence (P43351 whole entry, looked up): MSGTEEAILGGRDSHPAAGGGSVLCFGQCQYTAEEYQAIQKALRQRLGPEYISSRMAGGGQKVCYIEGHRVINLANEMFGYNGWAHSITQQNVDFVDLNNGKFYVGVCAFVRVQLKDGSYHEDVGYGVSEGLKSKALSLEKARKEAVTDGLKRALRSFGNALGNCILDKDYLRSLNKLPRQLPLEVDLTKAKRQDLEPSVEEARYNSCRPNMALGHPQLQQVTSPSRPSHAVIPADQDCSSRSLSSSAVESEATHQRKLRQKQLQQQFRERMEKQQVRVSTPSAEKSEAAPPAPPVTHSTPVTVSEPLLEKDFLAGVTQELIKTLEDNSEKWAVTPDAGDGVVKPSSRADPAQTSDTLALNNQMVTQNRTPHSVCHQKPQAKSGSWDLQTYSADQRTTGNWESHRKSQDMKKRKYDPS
Starred values were filed as active, the others as inactive; i = inactive; ? = inconclusive; . = no result shown.

SMILES	RAD54 branch	LGR2 antag	GSIS activator	F508del corr	EWS-Fli block	RAD52 anneal inh
Cc1nc2ccc(NC(=O)CCS(=O)(=O)c3ccccc3)cc2s1	.	-18	4	-1	-54	-38
COc1cc(C2c3cc4c(cc3C(OC3OC5COC(c6cccs6)OC5C(O)C3O)C3COC(=O)C23)OCO4)cc(OC)c1O (centres undefined)	1	41	.	-3	60*	0
O=C(Nc1cccc2ccccc12)/C(=C\c1cccc([N+](=O)[O-])c1)NC(=O)c1cccs1	-10	10	3	-1	2	-17
Cn1c(O)c(/C=C2\C=NN=C2c2ccccc2)sc1=S	.	-1	-6	-3	13	-11
C=C1[C@@H](O)[C@H](CC(C)C)N(Cc2ccccc2Br)S1(=O)=O	5	48	45*	-6	15	-9
COc1cc(C2c3cc4c(cc3OC(NCc3ccccc3)C2C)OCO4)cc(OC)c1OC (centres undefined)	.	7	21	2	?	-8
O=C(NCCOc1ccccc1Cl)c1ncn[nH]1	.	-17	2	0	3	-1
O=c1c2ccccc2cnn1-c1nc2ccccc2[nH]1	.	100*	10	0	91*	2
C[C@H](CO)N1C[C@H](C)[C@@H](CN(C)Cc2ccncc2)Oc2ccc(NC(=O)Nc3ccc(F)cc3)cc2C1=O	-2	13	3	-3	-9	20
COC(=O)c1ccc(OCC2c3cc(OC)c(OC)cc3CCN2C(=O)C2CC2)cc1 (centres undefined)	-1	.	.	.	.	.
CCOc1nc(CC(C)C)c2c(c1C#N)CC(C)(C)OC2	-10	-5	51*	-1	15	-6
Cc1ccc(-c2cc(=O)c3cc(F)ccc3[nH]2)cc1	-2	-54	9	3	-55	-7
COc1ccc(S(=O)(=O)Nc2ccc3c(c2)C(=O)N([C@@H](C)CO)C[C@H](C)[C@@H](CN(C)Cc2ccc(Cl)c(Cl)c2)OCCCC[C@H](C)O3)cc1	0	14	-21	5	-3	.
Cc1ccc(N2C(=O)C(CN(C)C)C2c2ccccc2)cc1 (centres undefined)	-3	.	.	.	.	.
NC1=NC[C@H](c2ccccc2)N1CCCCC1CCCCC1	20	7	285*	4	5	48
CN(C)c1cncc(C(=O)O)c1	.	0	63*	.	7	-3
O=C1CC(NS(=O)(=O)c2cccs2)CN1c1cccc(F)c1 (centres undefined)	.	14	46*	1	4	-7
COc1cc(C=CC(=O)c2ccccc2)cc(OC)c1OC	.	24	-28	-5	-4	5
O=C(Nc1nccs1)c1ccc2c(c1)OCO2	8	-34	19	-4	-72	-13
O=C(NCc1ccccc1)C(c1ccccc1)N(Cc1ccccc1)C(=O)Cc1ccccc1 (centres undefined)	-3	.	.	-7	71*	4
O=C(Nn1cnnc1)c1ccc(Br)s1	.	.	12	.	-10	-10
NNC(=O)c1ccncc1	4	17	4	-3	-7	-7
COc1ccccc1NC(=O)N1[C@@H]2CNC[C@H]1C2c1ccc(-c2cccc(C#N)c2)cc1 (some centres undefined)	.	14	15	3	.	-9
Cc1cccc(S(=O)(=O)N2CCCCN3[C@@H](CO)[C@@H](c4ccc(-c5ccccc5)cc4)[C@@H]3C2)c1	5	.	.	-5	-7	64*
C[C@@H]1CN([C@@H](C)CO)C(=O)c2cccc(NC(=O)C3CCCCC3)c2O[C@@H]1CN(C)S(=O)(=O)c1ccccc1	-16	16	-4	-3	-17	13
SMILES	RAD54 branch	LGR2 antag	GSIS activator	F508del corr	EWS-Fli block	RAD52 anneal inh
CC(C)(C)c1ccc(C#C[C@@H]2C=C[C@H]3OC(=O)CC/C=C/CCC(=O)OC[C@H]3O2)cc1	.	-15	95*	0	-2	-21
CC(/C=C/C=C/c1ccccc1)=N/NC(=O)CNc1ccccc1C	2	3	136*	.	.	.
O=C(NCc1ccccc1)C1CCCN(S(=O)(=O)c2ccc(-n3cnnn3)cc2)C1 (centres undefined)	0	-12	8	3	9	-10
O=C(NCc1cccnc1)c1cccc(S(=O)(=O)NCc2ccccc2)c1	.	8	46*	1	3	8
COc1ccc(Nc2nc(N)c([N+](=O)[O-])c(NCCO)n2)cc1	7	2	3	-6	-33	-13
CN1C/C(=C/c2ccccc2[N+](=O)[O-])C(=O)/C(=C\c2ccccc2[N+](=O)[O-])C1	.	-45	-20	-2	72*	-11
Cc1cc(C(=O)Nc2cccc3c2O[C@H](CN(C)C(=O)Nc2ccccc2)[C@@H](C)CN([C@@H](C)CO)C3=O)n(C)n1	8	-36	18	-5	-3	4
O=C(/C=C/c1cccc(C(F)(F)F)c1)Nc1cccc(C(F)(F)F)c1	4	11	-26	.	.	.
CC(=O)N1N=C(c2ccccc2)OC12CCCC2	.	-5	-3	-1	-1	-7
O=C(CCCCCCC(=O)Nc1ccccc1)NO	-5	-17	-18	.	71*	-6
O=C(COc1ccc2ccccc2c1)Nc1nccs1	.	73*	-4	1	7	8
COc1ccccc1C(=O)O/N=C(\N)c1ccccn1	.	?	-1	-5	-13	-1
COc1ccc([C@H]2/C=C\CN(C(=O)CC(C)(C)C)[C@@H](C)C(=O)N2Cc2ccc(F)cc2)cc1	-5	-5	-31	0	12	-20
COC1C(CO)OC(n2c3c(Cl)cccc3c3c4c(c5c6cccc(Cl)c6[nH]c5c32)C(=O)NC4=O)C(O)C1O (centres undefined)	.	60*	2	9.8*	56*	i
COc1ccc(CCN(C)C(=O)CCNS(=O)(=O)c2ccccc2C(F)(F)F)cc1OC	-1	-17	41*	-2	5	3
O=C(CN1C(=O)NC(Cc2c[nH]c3ccccc23)C1=O)NCCc1ccccc1 (centres undefined)	-8	0	103*	-2	13	-15
COc1cccc(NC(=O)Cc2ccccc2)c1	-5	-79	-27	0	-148	-9
CCOc1ccc(-c2nnc(SCC(=O)Nc3cc(C)on3)o2)cc1	.	-27	2	-2	65*	-9
CSCCC(NC(=O)c1ccccc1Cl)C(=O)Nc1cccc(S(=O)(=O)N2CCCC2)c1 (centres undefined)	13	-16	-6	-2	-2	-9
O=C(NCC1OCCc2ccccc21)c1ccc(NC(=O)c2cccc(Br)c2)cc1 (centres undefined)	7	-4	253*	.	.	.
CC(NC(=O)c1cc(S(=O)(=O)N2CCOCC2)ccc1F)c1ccc(-n2ccnc2)cc1 (centres undefined)	-10	-5	-5	11*	6	-18
OC1CCN(CC(O)C(F)(F)F)CC1 (centres undefined)	.	-10	6	0	-7	-25
